Screening data as filed in PubChem.
LGR2 inh = inhibitors of bursicon-induced LGR2 CRE-luciferase signal, primary screen, cell-based, HEK293, CRE-luciferase reporter, bursicon stimulation; Drosophila bursicon receptor LGR2 (rickets); bursicon-stimulated, 4 h; inhibition, % at 9.99 µM; actives 0.35% (n = 380,000); AID 720647, 2013;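 active means drop in luminescence signal, shown as inhibition above about 50% in the replicate tests, limit read from the data, passing the limit was not always enough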;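 further: agonist challenge used bursicon conditioned medium at about half maximal strength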
HSP90 refold inh = HSP90 inhibitors, primary screen, cell lysate, luminescence; Heat shock protein HSP 90 (rabbit reticulocyte lysate; luciferase refolding); Rabbit reticulocyte lysate, luciferase refolding luminescence, 3 h; inhibition, % at 5.6 µM; actives 0.91% (n = 290,000); AID 1789, 2009;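 active means inhibition above the screen-wide mean plus 3 SD, computed separately per campaign, cut at about 16% in these data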;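 further: inhibitors lower the luminescence because luciferase stays unfolded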
aDG glyco up = activators of alpha-DG glycosylation, primary screen, uHTS, Pro5-aDG cells, AlphaScreen; alpha-DG glycosylation AlphaScreen (IIH6); 0% Pro5, 100% B10-LARGE cell signal; activation, % at 10 µM; actives 0.22% (n = 360,000);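 active means activation of at least 8% versus controls, or a plate z-score of at least 8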;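 further: Pro5 are CHO cells carrying HIG-tagged alpha-DG that lacks glycosylation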
TWEAK-Fn14 inh = inhibitors of TWEAK-Fn14 signaling, primary screen, luciferase reporter cells, uHTS. TWEAK-stimulated Fn14 reporter cells, luciferase luminescence, 8 h. inhibition, % at 10 µM. actives 2% (n = 360,000). AID 1159606, 2016; in the data active means inhibition above about 50%
TROY NFkB inh = inhibitors of TROY-driven NF-kB signaling, primary screen, Q293 LMP1-TROYcd cells, NF-kB luciferase, uHTS; Q293 LMP1-TROYcd NF-kB luciferase reporter, 4 h; inhibition, % at 10 µM; actives 0.98% (n = 360,000);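 active means compounds whose plate-normalised and pattern-corrected inhibition of the luciferase reporter signal at the single screening dose is 50% or more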
LMP1 NFkB inh = EBV LMP1-driven NF-kappaB luciferase reporter inhibitors, primary screen, cell-based, luminescence, single point; LMP1-induced NF-kappaB luciferase reporter cells; inhibition, % at 12.5 µM; actives 0.69% (n = 350,000); AID 504558, 2011; in the data active means inhibition above about 41%
Hits are given with their value; n = inactive; x = not tested or not shown. Sampled rows, rich in hits. Any-hit rate of the full collection: about 2.6%.

SMILES	LGR2 inh	HSP90 refold inh	aDG glyco up	TWEAK-Fn14 inh	TROY NFkB inh	LMP1 NFkB inh
CC(C)OCCCN1CN(S(=O)(=O)c2ccccc2)c2nc3ccccc3nc21	x	n	n	76.7	x	n
CC1CC(C)C[N+](=C2C=C(N3CCCC3)CC(C)(C)C2)C1 (stereo not drawn)	n	n	n	n	n	42
CC1CCc2c(sc(NC(=O)CSc3nc(N)cc(=O)[nH]3)c2C(N)=O)C1 (stereo not drawn)	n	x	n	67	53	n
CC(=O)NC[C@H]1[C@@H](c2ccc(-c3cccnc3)cc2)[C@H](CO)N1C(=O)C1CC1	n	x	x	x	x	x
O=C(NCCCNC(=O)c1ccco1)c1ccc(Cl)cc1	n	n	n	70	61	n
Nc1ccc2c(c1)C(=O)CCC2	x	x	n	55	74	n
O=C(NCc1ccccc1)[C@H]1[C@H](CO)[C@H]2Cn3c(ccc(-c4cccnc4)c3=O)[C@H]2N1Cc1cocn1	n	x	x	x	x	x
O=C1/C(=C/c2cccnc2)SC(=S)N1Cc1ccco1	n	x	n	n	n	43
CCOC(=O)Nc1ccc2c(c1)C(=NNC(N)=S)c1ccccc1-2	83	x	n	n	n	n
Cc1ccc(S(=O)(=O)N(C)C[C@@H]2OCCCC[C@H](C)Oc3ccc(NC(=O)c4ccncc4)cc3C(=O)N([C@@H](C)CO)C[C@H]2C)cc1	n	x	x	x	x	x
Cn1cccc1C(=O)OCC(=O)Nc1ccc2c(c1)OCO2	n	n	n	n	n	44
COc1cc([C@@H]2c3cc4c(cc3[C@@H](O[C@@H]3O[C@@H]5CO[C@@H](C)O[C@H]5[C@H](O)[C@H]3O)[C@H]3COC(=O)[C@H]23)OCO4)cc(OC)c1O	n	x	n	n	n	70
Cc1nc(NC(=O)CN2CCN(c3ccccc3F)CC2)sc1C(=O)N(C)C	n	16	n	n	n	n
Cc1[nH]c2ccccc2c1C(=O)CCl	n	n	n	58	n	n
C[C@H]1CN([C@@H](C)CO)C(=O)c2ccccc2-c2ccccc2CO[C@H]1CN(C)Cc1ccc(F)cc1	n	x	x	x	x	x
CC1(C)CC(=O)c2cc(C(=O)NCc3ccco3)c(=O)n(-c3ccccc3)c2C1	x	n	n	83	x	n
O=C(C[C@@H]1CC[C@@H]2[C@H](COC[C@H](O)CN2CCc2ccccc2)O1)NCc1ccc(Oc2ccccc2)cc1	n	x	x	x	x	x
CCOc1ccc(NS(=O)(=O)c2ccc(N)cc2)cc1	x	n	n	n	n	n
C[C@H]1CN([C@@H](C)CO)C(=O)c2cc(C#CCN(C)C)cnc2O[C@@H]1CN(C)S(=O)(=O)c1ccccc1	n	x	x	x	x	x
O=C(Nc1ccccc1)c1nc[nH]c1C(=O)NCCCNC(=O)c1[nH]cnc1C(=O)Nc1ccccc1	n	x	n	n	n	n
O=C1/C(=C\c2ccc(O)cc2)SC(=S)N1Cc1ccccc1	n	n	n	n	n	n
Cc1ccc(CSc2ncn(-c3ccccc3)n2)cc1	x	n	n	n	n	n
CO[C@@H]1CN(C)C(=O)c2ccc(NS(=O)(=O)c3cn(C)cn3)cc2OC[C@@H](C)N(C)C[C@@H]1C	n	x	x	x	x	x
CN1C2=CC=CC=CC2=[N+](C)C12C([N+](=O)[O-])=CC(=[N+]([O-])[O-])C=C2[N+](=O)[O-] (stereo not drawn)	n	n	n	61	n	n
CC(=O)c1ccc2noc(-c3ccccc3)c2c1	n	n	n	n	n	n
SMILES	LGR2 inh	HSP90 refold inh	aDG glyco up	TWEAK-Fn14 inh	TROY NFkB inh	LMP1 NFkB inh
C[C@H](NC(=O)C[C@H]1CC[C@H](NS(=O)(=O)c2cccc(F)c2)[C@@H](CO)O1)c1ccccc1	n	x	x	x	x	x
COCC(C)NC(=O)CCS(=O)(=O)c1nc(-c2ccc(OC)cc2)cc(C(F)(F)F)n1 (stereo not drawn)	x	n	n	85.7	n	n
C/C(=N/Nc1ccc(C(=O)c2c(C)cc3ccccn23)cc1[N+](=O)[O-])c1ccc(O)cc1	n	x	n	53	n	n
N#C[C@H]1[C@H](c2ccc(C#Cc3ccccc3F)cc2)[C@H](CO)N1C(=O)C1CCC1	102	x	x	x	x	x
COc1ccc(C(CNC(=O)C(CCSC)NC(=O)c2ccccc2Cl)N2CCCC2)cc1 (stereo not drawn)	n	x	n	n	n	n
O=C(CCS(=O)(=O)c1ccccc1)Nc1nccs1	n	n	n	n	n	83.8
COc1ccc(-c2cc(=O)oc3c(C)c(O)c(CN(C)C)cc23)cc1	x	n	n	n	60	n
COc1ccccc1NC(=O)N1CC(=O)N2[C@H](CO)[C@H](c3ccc(C#CC4CC4)cc3)[C@H]2C1	n	x	x	x	x	x
C[C@H]1CN([C@@H](C)CO)C(=O)c2cccc(NS(=O)(=O)c3cccs3)c2O[C@H]1CN(C)CC1CCCCC1	n	x	x	x	x	x
Cc1c(/N=C(\[O-])Nc2ccc(Br)cc2)sn[n+]1C	82	n	n	68	n	x
CCC(C)NS(=O)(=O)c1ccc(S(=O)(=O)N(CCc2ccc(OC)c(OC)c2)Cc2cccs2)cc1 (stereo not drawn)	n	n	n	55	n	n
O=C(C[C@@H]1C[C@@H]2c3cc(NC(=O)Cc4ccncc4)ccc3O[C@@H]2[C@H](CO)O1)NCc1ccccn1	n	x	x	x	x	x
C[C@@H]1CN([C@H](C)CO)C(=O)Cc2cc(NC(=O)CCC(F)(F)F)ccc2O[C@@H]1CN(C)S(C)(=O)=O	n	x	x	x	x	x
COC(=O)[C@H]1[C@H](CO)[C@H]2Cn3c(ccc(-c4cncnc4)c3=O)[C@H]2N1C(=O)C1CCC1	n	x	x	x	x	x
COc1ccc(CC(=O)N/N=C/c2c(C)n(C)c3ccccc23)cc1OC	n	n	n	n	n	x
CCCC(C)c1nnc(NC(=O)CCS(=O)(=O)c2ccccc2)s1 (stereo not drawn)	n	n	n	57.2	n	n
C[C@@H]1CCCCO[C@@H](CN(C)Cc2ccc3c(c2)OCO3)[C@H](C)CN([C@@H](C)CO)C(=O)c2cc(NC(=O)Nc3ccc(C(F)(F)F)cc3)ccc2O1	n	x	x	x	x	x
COc1ccc(-c2ccccc2[C@@H]2[C@@H](C#N)N(C(=O)C3CCOCC3)[C@H]2CO)cc1	n	x	x	x	x	x
O=C(Nc1cc(Cl)ccc1-n1cncn1)c1ccco1	n	n	n	n	n	n
CN(C)CCN1C(=O)c2cccc3cc([N+](=O)[O-])cc(c23)C1=O	x	x	n	n	n	58
COc1ccc2c(c1)C(c1ccc(C)o1)=NNC(c1ccccc1)=N2	n	n	n	n	n	42.7
CN1CCN(Cc2cc(COCc3ccccc3)c3cccnc3c2O)CC1	x	n	n	n	n	58
O=C(O)c1c(F)c(F)cc2ccccc12	n	n	n	106.6	n	n
C[C@H](CO)N1C[C@H](C)[C@@H](CN(C)Cc2cccc(C(=O)O)c2)Oc2ncc(C#CCN(C)C)cc2C1=O	n	x	x	x	x	x
COc1ccc(OCc2cccc(C(=O)O)c2)cc1	x	x	n	52.6	n	85.7
